PubChem BioAssay (EPA / NIEHS)
Inconclusive results are not listed. Active and inactive are the calls of the source. Rule for the calls: active = hit-call score of the fitted dose curve at least 0.9, where 1 is the maximum; inconclusive = response in the unintended direction; inactive = score below 0.9.

Assay: ATG_XTT_Cytotoxicity: Cytotoxicity Assessment in the Attagene TRANS-FACTORIAL HepG2 Assay (AID 2283584);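 for AC50: XTT signal for cell number as viability in transfected HepG2 cells; cells exposed to compound for 24 h before reading; active means loss of viability signal versus DMSO baseline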
Method in brief: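 HepG2 cells transiently transfected with GAL4-UAS multiple reporter units, dosed 24 h; cytotoxicity read by XTT as loss of signal versus DMSO baseline.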

Structure (SMILES) | outcome | AC50
Cc1ccc(N=Nc2c(O)ccc3ccccc23)c(C)c1 | inactive | 
O=C(O)CN(CCCN(CC(=O)O)CC(=O)O)CC(=O)O | inactive | 
CCCCCc1ccc(O)cc1 | inactive | 
CC(=O)Nc1ccc(S(N)(=O)=O)cc1 | inactive | 
CC(C)CCOCCC(C)C | inactive | 
Oc1cc2ccccc2cc1O | inactive | 
CCOC=C(C(=O)OCC)C(=O)OCC | inactive | 
O=S(=O)(c1ccc(OCc2ccccc2)cc1)c1ccccc1O | inactive | 
Nc1ccn([C@@H]2O[C@H](CO)[C@@H](O)C2O)c(=O)n1 (some centres not stated) | inactive | 
CCCCCCCCCCCC(=O)O | inactive | 
CC(C)c1c(C(=O)Nc2ccccc2)c(-c2ccccc2)c(-c2ccc(F)cc2)n1CC[C@@H](O)C[C@@H](O)CC(=O)O | inactive | 
COC1=CC(=O)C[C@@H](C)[C@]12Oc1c(Cl)c(OC)cc(OC)c1C2=O | inactive | 
CCc1cccc(CC)c1NC(=O)C(=O)O | inactive | 
CCOC=O | inactive | 
CCCCCCCCCCCC |  | 89.9 µM (active)
OCCN1CN(CCO)CN(CCO)C1 | inactive | 
COc1cccc(O)c1 | inactive | 
O=C1c2ccc(O)c(O)c2C(=O)c2c(O)ccc(O)c21 | inactive | 
CCCCCCCCCCCCCCCC(=O)OC | inactive | 
CC1CNCC(C)O1 (configuration not stated) | inactive | 
CCN(CCC#N)c1ccccc1 | inactive | 
C=CC(=C)CC/C=C(\C)CCC=C(C)C | inactive | 
Cc1ccccc1OCC(=O)O | inactive | 
COC(O)c1ccccc1 (configuration not stated) | inactive | 
Cc1cccc2c1ccc1ccccc12 | inactive | 
O=S(=O)(O)c1ccccc1 | inactive | 
COCC1CCC(CO)CC1 (configuration not stated) | inactive | 
